# In PubChem BioAssay (NCI):
# About 83,000 compounds went through this panel and 20% of them were active in at least one assay; those are over-represented in the sample as a whole.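 Single-dose data. Exposure time 48 hours. Values below 10 considered active.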 Values without a mark were called inactive. Activity calls are given as the source filed them.
# Tests used:
# Experiment in all cases: NCI-60 one-dose screen, 48 h (100 = growth as untreated, 0 = no growth, -100 = all killed)
# Settings in all cases: 10 µM unless noted
# [1] = test system: NCI-H23 lung
# [2] = test system: NCI-H226 lung
# [3] = test system: NCI-H322M lung
# [4] = test system: HOP-62 NSCLC
# [5] = test system: NCI-H460 lung
# [6] = test system: HOP-92 NSCLC
# [7] = test system: NCI-H522 lung
# [8] = test system: A549/ATCC NSCLC
# [9] = test system: 786-0 renal
# [10] = test system: COLO 205 colon
Compound,growth [1],growth [2],growth [3],growth [4],growth [5],growth [6],growth [7],growth [8],growth [9],growth [10]
c1cc2ccc3cc2cc1CNCCOCCNCc1ccc2ccc(cc2c1)CNCCOCCNC3,-52.6% (active),-29.4% (active),-10.7% (active),-10.2% (active),-9.48% (active),-31.5% (active),-61.6% (active),0.178% (active),43.5%,-53.2% (active)
c1ccc(Nc2nc(-c3ccccn3)cs2)nc1,19.1%,-9.64% (active),27.1%,16.4%,-9.3% (active),63.6%,26.3%,11.2%,-2.41% (active),11.5%
N#Cc1c(N)nc2c(C#N)c(NC(=O)c3ccccc3)nn2c1-c1ccccc1,87%,78%,94.7%,90.7%,96.8%,82.5%,86.5%,92.6%,102%,103%
O=C1/C(=C\c2cccnc2)SC(=S)N1CCc1ccc(O)cc1,50%,94.2%,91.5%,45.6%,18.7%,27.4%,11.9%,93.9%,39.1%,79.9%
O=C1/C(=C2/C=Nc3ccccc32)N(O)c2ccccc21,56.8%,77%,108%,95.6%,91.4%,124%,57.1%,94.2%,104%,104%
CN(C)CC1=NC2SC=C(c3ccccc3)C2C(=O)N1CC#N (stereo not given),102%,85.5%,89.2%,102%,115%,-14.6% (active),84.5%,96.3%,96.2%,130%
O=S(=O)(Nc1cccc(Cl)c1)c1ccc(-c2cnc(C3CC3)o2)cc1,29.3%,40.9%,48.1%,31.9%,16.5%,20.5%,-1.89% (active),38.4%,28.4%,0.342% (active)
COc1ccc2c(c1)C(=O)/C(=C/c1ccc(OCC(=O)Nc3nccs3)cc1)O2,2.06% (active),94.1%,127%,106%,90.2%,-78.8% (active),-61% (active),84.9%,-12.6% (active),54.9%
CCN(CC)Cc1cccc(C(=O)OC)c1,96.6%,90.2%,106%,85.2%,103%,87.7%,101%,69%,90.7%,106%
Nc1n[nH]c2cc(F)c([C@@H]3Nc4c(F)cc5[nH]ncc5c4[C@H]4C5CCC(C5)[C@@H]34)cc12 (stereo not given in full),25.5%,46.3%,57%,27.9%,2.33% (active),33.8%,14.9%,19.4%,29.2%,-8.08% (active)
CNS(=O)(=O)c1n[nH]nc1-c1cc(C(C)(C)C)c(O)c(C(C)(C)C)c1,105%,104%,102%,84.7%,109%,80.2%,80.2%,89.5%,91.2%,103%
O=C(N/N=C/c1ccncc1)c1ccc(C(F)(F)F)nc1Nc1cccc(C(F)(F)F)c1,21.4%,23.7%,8.36% (active),13.3%,14.3%,3.81% (active),-9.51% (active),16.1%,-27.9% (active),-3.93% (active)
Cc1ccc2c(c1)Sc1c(ccc3ccccc13)N2,74.7%,75.4%,90%,-2.75% (active),20.8%,75.3%,61.3%,59%,18.1%,91.5%
Cc1ccc2nc(NC(=O)CSc3nc(Nc4ccc([N+](=O)[O-])cc4)c(C#N)c(-c4ccccc4)n3)sc2c1,99.6%,98.7%,92.6%,95.6%,98.7%,90.9%,87.3%,93.8%,101%,108%
CCc1c2c(nc3ccc(OC(=O)OCc4ccc(B5OC(C)(C)C(C)(C)O5)cc4)cc13)-c1cc3c(c(=O)n1C2)COC(=O)[C@]3(O)CC,-30.6% (active),-59.9% (active),1.92% (active),-10.7% (active),-6.28% (active),9.38% (active),-28.3% (active),3.37% (active),11.7%,7.72% (active)
Cc1cc(=O)[nH]c(N=Nc2c(O)[nH]c3ccccc23)n1,100%,97.9%,123%,119%,105%,101%,103%,103%,102%,89.5%
CC1(C)CC(=O)C2=C(C1)N(c1ccc(OC(F)(F)F)cc1)C(N)=C(C#N)C2c1ccc(Cl)cc1 (stereo not given),85.6%,90.7%,91.3%,72.7%,93.7%,58.5%,63.1%,76.3%,78.6%,96.6%
Cc1cc(NCc2cc(Nc3ccnc4cc(Cl)ccc34)ccc2F)nc(N2CCOCC2)n1,43.8%,61.2%,71.3%,-9.53% (active),39.8%,42.5%,21.8%,59.4%,1.21% (active),35.5%
COc1ccc(N=Nc2ccc(O)c(=O)cc2)cc1,2.37% (active),4.29% (active),25.2%,19.1%,2.64% (active),19.4%,0.606% (active),5.6% (active),19.5%,26.3%
O=[N+]([O-])c1ccc(C2CC(c3ccccc3)=Nc3ccccc3S2)cc1 (stereo not given),94.4%,118%,107%,112%,101%,81%,94.6%,105%,105%,118%
COc1ccc(/C=N/C2=C(C#N)C(c3ccc(OC)cc3)c3ccc4ccccc4c3O2)cc1 (stereo not given),75.5%,74.5%,97.6%,67%,75.6%,70.3%,45.5%,83.7%,95.1%,102%
COc1ccc(CN2C(=O)C(Cl)=C(Nc3cccc(C(F)(F)F)c3)C2=O)cc1,36.8%,49.5%,84.3%,28.3%,22%,-17.2% (active),40.6%,59.2%,37.8%,36.5%
CCOC(=O)c1c2ncccc2n2c(=O)n(-c3ccccc3C)nnc12,93.6%,97.4%,89.3%,78.6%,95%,128%,93.3%,102%,98%,108%
Cc1nc2c(c(N3CCCc4ccccc43)n1)CCC2,25.5%,10.9%,54.5%,4.68% (active),3.12% (active),0.664% (active),-18.6% (active),2.98% (active),10.1%,-59.5% (active)
COc1cc(/C=C/C(=O)c2cccc(-n3cc(-c4ccccc4)[nH]c3=O)c2)ccc1O,84.5%,105%,85.4%,129%,89.2%,45.3%,26.2%,66.7%,74%,100%
N/C(=N\c1nc2ccccc2s1)NC(=O)Nc1cccc(Cl)c1,59.4%,55.3%,53.3%,36.8%,15.1%,51.6%,17.1%,40.4%,34.8%,26.2%
C[C@@]1(CCC#N)[C@H]2CC[C@@H]3[C@H]4[C@H](C(=O)/C=C/c5cccnc5)CC[C@]4(C#N)CC[C@@]3(C)[C@]2(C)CC[C@H]1C(=O)/C=C/c1cccnc1,62.8%,65.5%,97.7%,73.2%,75.2%,80.7%,37.9%,71.9%,77.9%,71.7%
